About 79,000 compounds went through this panel and 15% of them were active in at least one assay; those are over-represented in the sample as a whole. Calls of active or inactive are those of the source. No stated cut-off is given here; in the data, active means growth inhibition above about 70%; inactive means the rest.
Key:
[1] = NCI Yeast Anticancer Drug Screen. Data for the rad50 strain (AID 155);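 further: 0% = growth of vehicle-only cultures of the same strain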; settings: S. cerevisiae rad50 strain growth inhibition; at 50.0 µM; active compounds read high
Outline: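 Compounds were tested on a yeast strain with an engineered DNA damage repair alteration; the reported value is growth inhibition normalised to vehicle treatment.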

[2] = NCI Yeast Anticancer Drug Screen. Data for the mec2-1 strain (AID 157); settings: S. cerevisiae mec2-1 strain, at 50.0 µM, active compounds read high
Outline: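 Using mec2-1 yeast: add compound, measure growth, express inhibition versus vehicle-treated cultures.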

[3] = NCI Yeast Anticancer Drug Screen. Data for the sgs1 mgt1 strain (AID 161);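 further: 0% = growth of cultures given vehicle only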; settings: S. cerevisiae sgs1 mgt1 strain, at 50.0 µM, active compounds read high
Outline: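 Growth of a repair-deficient yeast mutant was monitored after compound treatment and expressed as inhibition relative to vehicle-treated cultures.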

[4] = NCI Yeast Anticancer Drug Screen. Data for the cln2 rad14 strain (AID 165);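 further: 0% = growth equal to vehicle treated cultures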; settings: S. cerevisiae cln2 rad14 strain, at 50.0 µM, active compounds read high
Outline: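 Yeast strain cln2 rad14, bearing defects in cell cycle control and DNA repair, serves as the test system; values reflect growth inhibition compared with vehicle.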

[5] = NCI Yeast Anticancer Drug Screen. Data for the bub3 strain (AID 167); settings: S. cerevisiae bub3 mutant strain, at 50.0 µM, active compounds read high
Outline: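 Growth of a checkpoint-deficient yeast mutant is measured after compound exposure. Values represent inhibition relative to vehicle.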

[6] = NCI Yeast Anticancer Drug Screen. Data for the mlh1 rad18 strain (AID 175); settings: S. cerevisiae mlh1 rad18 strain growth inhibition; at 50.0 µM; active compounds read high
Outline: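 Steps: expose repair-defective yeast to compound; measure growth; express inhibition against vehicle-treated controls.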

Measured: growth inhibition

O=C(O)c1c2ccccc2nc2ccccc12
inactive: [1] -17.6% | [2] -17.9% | [3] -17.9% | [4] -34.5% | [5] 15.2% | [6] 57%

COC(=O)C(O)C(O)C(O)C(O)C(=O)OC (stereo unspecified)
inactive: [1] 2.2% | [2] 17.4% | [3] 10.8% | [4] -5.65% | [5] 11.2% | [6] 13.3%

Cc1c(C2CC(=O)N(c3ccccc3)C2=O)c2ccccc2n1C (stereo unspecified)
inactive: [1] -6.25% | [2] -6% | [3] -7.4% | [4] -33.7% | [5] 1.85% | [6] -8.25%

O=[N+]([O-])c1cccc(N=C(c2ccccc2)N(O)c2ccccc2)c1
inactive: [1] 1.8% | [2] -19.2% | [3] 0.85% | [4] 31.9% | [5] 10.9% | [6] 15.8%

CCCCCCCCCCCCCCCC(=O)OCC1OC(OC(=O)CCCCCCCCCCCCCCC)C(OC(=O)CCCCCCCCCCCCCCC)C(OC(=O)CCCCCCCCCCCCCCC)C1OC(=O)CCCCCCCCCCCCCCC (stereo unspecified)
inactive: [1] -19.8% | [2] -25.8% | [3] -19.9% | [4] -7.05% | [5] -24.7% | [6] -14.8%

COc1ccc(CC(C)C(C)Cc2ccc(OC)c(OC)c2)cc1OC (stereo unspecified)
inactive: [1] 4.9% | [2] 9.15% | [3] 1.6% | [4] -4.75% | [5] 4.25% | [6] -3.6%

COc1ccc(N2C(=O)C3c4[nH]c5ccccc5c4C4CCCCCCC4C3C2=O)cc1 (stereo unspecified)
inactive: [1] 50.1% | [2] 25.9% | [3] 22.6% | [4] -8.9% | [5] 11.9% | [6] 28.6%

CCCCOC(=O)NC
inactive: [1] 44.6% | [2] -6.7% | [3] 12.8% | [4] -15.9% | [5] 7.85% | [6] 22.2%

COc1ccccc1NCC(=O)Nn1c(C)nc2ccc(S(=O)(=O)Nc3ccccc3OC)cc2c1=O
inactive: [1] 2.85% | [2] -18.9% | [3] 20.9% | [4] 16.2% | [5] 1.55% | [6] 0.1%

CC(=O)NNC(=S)/N=C/c1c(C)[nH]n(-c2ccccc2)c1=O
inactive: [1] 4.6% | [2] -7.95% | [3] -22.1% | [4] 2.65% | [5] -6.85% | [6] 17.6%

Cc1ccc(NC2C=C(c3ccccc3)Oc3ccccc32)c(C)c1 (stereo unspecified)
inactive: [1] 20.1% | [2] -3.7% | [3] 20.9% | [4] -3.25% | [5] 14.1% | [6] 8.45%

Clc1c(Cl)c(CBr)c(Cl)c(-c2c(Cl)c(Cl)c(Cl)c(CBr)c2Cl)c1Cl
inactive: [1] 2.15% | [2] -4.1% | [3] -2.55% | [4] -25.7% | [5] 2.45% | [6] -1.1%

O=C(CSc1nnc(-c2ccc(N=Cc3ccc(Cl)cc3)cc2)o1)Nc1ccc([N+](=O)[O-])cc1
inactive: [1] 14.7% | [2] -7.65% | [3] 14.7% | [4] -53.8% | [5] -11.3% | [6] 14.9%

CCc1c2c(cc3c1CC1(C3)Cc3cc4c(c(C(=O)OC)c3C1)CCCC4)CCCC2 (stereo unspecified)
inactive: [1] -18.8% | [2] -16.4% | [3] -20.8% | [4] 9.65% | [5] -14% | [6] -25.9%

C=CCOC(=O)Oc1ccc(Cl)cc1Cl
inactive: [1] 9.75% | [2] 0.3% | [3] 3.3% | [4] -10.3% | [5] 21.4% | [6] 18.5%

CC(=O)OCC(OC(C)=O)C1(O)CCC2C3CCC4=CC(=O)CCC4(C)C3CCC21C (stereo unspecified)
active: [1] 98.4% | [2] 99% | [3] 98.5% | [4] 97.8% | [5] 98.3% | [6] 98.3%

OC(c1cccnc1)C(CCc1ccccn1)c1ccccn1 (stereo unspecified)
inactive: [1] 2.65% | [2] 13.1% | [3] -4.6% | [4] -46% | [5] 4.3% | [6] 4%

N#CCc1ccc(-c2ccccc2)cc1
inactive: [1] -2.75% | [2] 20.9% | [3] 3.3% | [4] -31.9% | [5] -19.6% | [6] 6.25%

Cc1cc(-c2ccccc2N)nc2ccccc12
inactive: [1] 47.5% | [2] 2.35% | [3] 30.4% | [4] 31.3% | [5] 15.9% | [6] 26.6%

CCCCSCC(O)c1ccccc1 (stereo unspecified)
inactive: [1] -8.85% | [2] -19.1% | [3] -24.5% | [4] -44.1% | [5] 9% | [6] -2.2%

COc1cc(C2SCC(=O)N2c2ccc(-n3c(-c4ccccc4)nc4ccccc4c3=O)cc2)cc(OC)c1OC (stereo unspecified)
inactive: [1] -17.3% | [2] -8.85% | [3] -4.4% | [4] -7.8% | [5] 8.05% | [6] 4.5%

COc1ccc(-c2cc(-c3ccc(C)cc3)n(C3OC(COC(C)=O)C(OC(C)=O)C(OC(C)=O)C3OC(C)=O)c(=S)c2C#N)cc1 (stereo unspecified)
inactive: [1] -10.6% | [2] -11.2% | [3] -10.3% | [4] 16.9% | [5] -2% | [6] 4.4%

COc1ccccc1NC(=O)C1=C(C)NC(C)=C(C(=O)Nc2ccccc2OC)C1c1ccc(N(C)C)cc1
inactive: [1] 50.2% | [2] 41.4% | [3] 61.4% | [4] 24.9% | [5] 46.2% | [6] 45%

COc1ccc(/C(=N\NC(=O)C(=O)NN)C(c2ccc(OC)cc2)C2(O)C(=O)Nc3ccccc32)cc1 (stereo unspecified)
inactive: [1] -19.6% | [2] -20.2% | [3] -22.6% | [4] -65.1% | [5] 12.9% | [6] -18.1%

c1ccc(-c2nc(-c3ccccn3)cc3ccccc23)cc1
inactive: [1] -2.05% | [2] -17.6% | [3] 10% | [4] 2.8% | [5] 5.4% | [6] 18.8%

CCOc1ccccc1NC(=O)C(=O)Cc1nc2ccccc2s1
inactive: [1] -2.65% | [2] 6.1% | [3] -2% | [4] -6.75% | [5] -0.75% | [6] 2.9%

C/C=C/c1cc(C=O)cc(OC)c1O
inactive: [1] 0.15% | [2] -8.1% | [3] -5.4% | [4] -10.6% | [5] -4.4% | [6] 5.75%

CCOC(=O)Cc1ccccn1
inactive: [1] 5.8% | [2] -22.5% | [3] -37.7% | [4] -14.3% | [5] -14.9% | [6] -6%

Cc1c(C)c(Br)c(C)c(C)c1Br
inactive: [1] -7.45% | [2] -18.3% | [3] 4.25% | [4] 10.3% | [5] -6.2% | [6] -16.8%

C[N+](C)(C)C(Cc1c[nH]c(=S)[nH]1)C(=O)O (stereo unspecified)
inactive: [1] -14.9% | [2] -44.4% | [3] -31.1% | [4] 9.45% | [5] -8.4% | [6] -20.4%

O=C(O)COc1ccccc1/C=C1/SC(=S)N(c2ccccc2)C1=O
inactive: [1] -1.4% | [2] -10.8% | [3] -7.25% | [4] -41.5% | [5] 0.55% | [6] 1.1%

S=c1[nH]ncn1/N=C/c1ccccc1Cl
inactive: [1] 23.6% | [2] 37% | [3] 54.4% | [4] 22.9% | [5] -5.65% | [6] 37.6%

Cc1cc(O)c(Br)cc1C
inactive: [1] 5.35% | [2] -33% | [3] 9.15% | [4] -5.45% | [5] 0.2% | [6] -9.45%

COC(=O)C(C(=O)C(=O)Nc1nc2ccc(OC)cc2s1)c1cnc2ccccc2n1 (stereo unspecified)
inactive: [1] -13.2% | [2] -23.2% | [3] -45% | [4] 22.6% | [5] -7.5% | [6] -6.15%

CN(C)CCNc1ccc2nnn3c4ccccc4c(=O)c1c23
inactive: [1] 32.5% | [2] 7.45% | [3] 11.2% | [4] 29.7% | [5] 3% | [6] 25.5%

CC(=O)N(C(=O)CC(=O)N1N=C(c2ccccc2)C(N=Nc2ccccc2[N+](=O)[O-])C1=O)c1ccc(Cl)cc1 (stereo unspecified)
inactive: [1] -4.3% | [2] -21.8% | [3] -0.2% | [4] -37% | [5] -27.2% | [6] -19%

From PubChem BioAssay (NCI)
